Key:
Experiment in all cases: DAPPL (digital affinity profiling via proximity ligation, sequencing); 10 mM Tris-HCl pH 7.5, 50 mM NaCl, 1 mM DTT, 4% glycerol, room temperature, 30 min; GST-TFs on glutathione beads, 16-mer random dsDNA library, 0.1% formaldehyde crosslink after washing; high values mean tight binding
FLI1 = molecular target: T1, FLI1 (Homo sapiens, UniProt Q01543 1-452); details: protein: recombinant; tags: N-terminal GST; dsDNA, one strand shown
T1 sequence: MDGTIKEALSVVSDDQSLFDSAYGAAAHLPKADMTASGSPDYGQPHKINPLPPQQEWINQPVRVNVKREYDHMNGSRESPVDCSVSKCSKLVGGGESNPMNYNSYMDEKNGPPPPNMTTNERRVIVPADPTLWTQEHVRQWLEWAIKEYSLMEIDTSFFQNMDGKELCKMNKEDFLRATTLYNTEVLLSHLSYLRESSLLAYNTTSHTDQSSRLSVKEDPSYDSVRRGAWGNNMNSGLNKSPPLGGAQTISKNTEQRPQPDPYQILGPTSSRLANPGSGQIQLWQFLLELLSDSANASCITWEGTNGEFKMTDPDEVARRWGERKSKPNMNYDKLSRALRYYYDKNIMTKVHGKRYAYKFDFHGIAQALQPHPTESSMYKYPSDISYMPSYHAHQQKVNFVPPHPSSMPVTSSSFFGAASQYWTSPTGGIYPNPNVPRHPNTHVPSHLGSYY
Procedure, shortened: (§1)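 GST fusions of human transcription factors were expressed in yeast and captured with glutathione beads. Once given DNA barcodes and pooled alongside a tag-only sample, they were incubated for 30 min at room temperature with 200 nmole of a random double-stranded 16-mer DNA library in Tris/NaCl/DTT/glycerol buffer, then washed, crosslinked (0.1% formaldehyde), proximity-ligated, PCR-amplified and sequenced on an Illumina NextSeq500. The binding signal of each hexamer is its read frequency for a factor divided by its frequency for the tag-only sample.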

ELK1 = molecular target: T2, ELK1 (Homo sapiens, UniProt P19419 1-428); details: protein: recombinant; tags: N-terminal GST; dsDNA, one strand shown
T2 sequence: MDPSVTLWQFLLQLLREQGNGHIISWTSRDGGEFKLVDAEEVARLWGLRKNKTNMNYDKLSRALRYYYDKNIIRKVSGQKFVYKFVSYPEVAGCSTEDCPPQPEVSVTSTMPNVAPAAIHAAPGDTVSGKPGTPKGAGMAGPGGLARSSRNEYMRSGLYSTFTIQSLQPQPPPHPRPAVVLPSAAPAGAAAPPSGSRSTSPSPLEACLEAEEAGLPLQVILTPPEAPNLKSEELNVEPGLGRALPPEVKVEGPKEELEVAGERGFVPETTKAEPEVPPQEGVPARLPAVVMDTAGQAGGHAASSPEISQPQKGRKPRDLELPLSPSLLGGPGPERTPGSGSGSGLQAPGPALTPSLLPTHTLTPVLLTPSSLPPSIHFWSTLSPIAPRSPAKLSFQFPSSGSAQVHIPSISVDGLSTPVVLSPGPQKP
Procedure, shortened: as §1

GABPA = molecular target: T3, GABPA (Homo sapiens, UniProt Q06546 1-454); details: protein: recombinant; tags: N-terminal GST; dsDNA, one strand shown
T3 sequence: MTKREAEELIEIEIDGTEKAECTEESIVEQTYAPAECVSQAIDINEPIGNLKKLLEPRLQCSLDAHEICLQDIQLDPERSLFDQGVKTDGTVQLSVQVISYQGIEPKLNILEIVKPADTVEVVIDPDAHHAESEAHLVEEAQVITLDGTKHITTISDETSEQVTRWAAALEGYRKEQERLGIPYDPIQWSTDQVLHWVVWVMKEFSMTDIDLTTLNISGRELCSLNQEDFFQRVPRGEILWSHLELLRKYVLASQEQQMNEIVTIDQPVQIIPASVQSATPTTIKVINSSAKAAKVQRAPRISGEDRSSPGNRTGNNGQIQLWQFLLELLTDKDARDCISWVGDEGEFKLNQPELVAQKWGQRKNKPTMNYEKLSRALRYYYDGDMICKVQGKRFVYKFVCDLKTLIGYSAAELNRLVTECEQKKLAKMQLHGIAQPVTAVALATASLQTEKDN
Procedure, shortened: as §1

ERG = molecular target: T4, ERG (Homo sapiens, UniProt P11308 1-479); details: protein: recombinant; tags: N-terminal GST; dsDNA, one strand shown
T4 sequence: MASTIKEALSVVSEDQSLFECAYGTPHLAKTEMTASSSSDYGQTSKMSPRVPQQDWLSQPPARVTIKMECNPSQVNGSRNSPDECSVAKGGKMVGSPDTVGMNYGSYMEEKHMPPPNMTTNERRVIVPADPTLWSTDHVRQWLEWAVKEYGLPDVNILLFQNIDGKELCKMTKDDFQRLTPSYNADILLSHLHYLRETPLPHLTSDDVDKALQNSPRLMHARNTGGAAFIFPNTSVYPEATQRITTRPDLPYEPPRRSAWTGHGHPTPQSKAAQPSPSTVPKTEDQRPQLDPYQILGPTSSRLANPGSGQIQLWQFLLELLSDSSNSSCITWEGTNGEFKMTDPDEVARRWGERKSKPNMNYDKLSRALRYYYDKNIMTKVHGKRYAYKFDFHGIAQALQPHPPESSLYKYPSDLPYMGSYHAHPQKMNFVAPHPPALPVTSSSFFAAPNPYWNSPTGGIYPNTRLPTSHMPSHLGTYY
Procedure, shortened: as §1

ELF1 = ELF1 (Homo sapiens, UniProt P32519 1-619); details: protein: recombinant; tags: N-terminal GST; dsDNA, one strand shown
Procedure, shortened: as §1

EHF = molecular target: T5, EHF (Homo sapiens, UniProt Q9NZC4 1-300); details: protein: recombinant; tags: N-terminal GST; dsDNA, one strand shown
T5 sequence: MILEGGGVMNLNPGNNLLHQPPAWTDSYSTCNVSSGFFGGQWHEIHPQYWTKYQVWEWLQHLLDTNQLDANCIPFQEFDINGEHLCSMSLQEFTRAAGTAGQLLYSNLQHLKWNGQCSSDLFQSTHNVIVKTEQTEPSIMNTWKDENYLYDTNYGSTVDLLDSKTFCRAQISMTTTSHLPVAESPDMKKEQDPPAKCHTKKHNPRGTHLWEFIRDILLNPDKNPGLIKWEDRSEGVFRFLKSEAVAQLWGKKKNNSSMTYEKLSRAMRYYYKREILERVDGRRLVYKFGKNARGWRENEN
Procedure, shortened: as §1

SPI1 = SPI1 (Homo sapiens, UniProt P17947 1-270); details: protein: recombinant; tags: N-terminal GST; dsDNA, one strand shown
Procedure, shortened: as §1

SPIB = SPIB (Homo sapiens, UniProt Q01892 1-262); details: protein: recombinant; tags: N-terminal GST; dsDNA, one strand shown
Procedure, shortened: as §1

ELK3 = molecular target: T6, ELK3 (Homo sapiens, UniProt P41970 1-407); details: protein: recombinant; tags: N-terminal GST; dsDNA, one strand shown
T6 sequence: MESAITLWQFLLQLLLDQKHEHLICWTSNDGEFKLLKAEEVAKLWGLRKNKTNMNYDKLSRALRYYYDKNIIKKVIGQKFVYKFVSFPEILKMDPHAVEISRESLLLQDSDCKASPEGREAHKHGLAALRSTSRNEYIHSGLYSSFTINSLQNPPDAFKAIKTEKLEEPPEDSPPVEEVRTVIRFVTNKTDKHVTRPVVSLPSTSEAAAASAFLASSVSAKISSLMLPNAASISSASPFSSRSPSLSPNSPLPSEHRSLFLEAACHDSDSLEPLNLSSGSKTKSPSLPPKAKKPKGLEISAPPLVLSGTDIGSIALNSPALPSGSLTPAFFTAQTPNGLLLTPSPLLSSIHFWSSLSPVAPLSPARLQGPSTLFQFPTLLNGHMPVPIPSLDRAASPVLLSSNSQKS
Procedure, shortened: as §1

FEV = molecular target: T7, FEV (Homo sapiens, UniProt Q99581 1-238); details: protein: recombinant; tags: N-terminal GST; dsDNA, one strand shown
T7 sequence: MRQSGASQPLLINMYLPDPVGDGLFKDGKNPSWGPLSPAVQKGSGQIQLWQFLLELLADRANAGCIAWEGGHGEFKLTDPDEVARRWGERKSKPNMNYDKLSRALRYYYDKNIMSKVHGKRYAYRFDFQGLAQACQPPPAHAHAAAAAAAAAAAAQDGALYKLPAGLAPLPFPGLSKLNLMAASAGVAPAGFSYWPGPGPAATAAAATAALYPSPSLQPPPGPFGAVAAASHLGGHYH
Procedure, shortened: as §1

ETV5 = ETV5 (Homo sapiens, UniProt P41161 1-510); details: protein: recombinant; tags: N-terminal GST; dsDNA, one strand shown
Procedure, shortened: as §1

HSF1 = HSF1 (Homo sapiens, UniProt Q00613 1-529); details: protein: recombinant; tags: N-terminal GST; chain copies: 3; dsDNA, one strand shown
Procedure, shortened: as §1

SPIC = molecular target: T8, SPIC (Homo sapiens, UniProt Q8N5J4 1-248); details: protein: recombinant; tags: N-terminal GST; dsDNA, one strand shown
T8 sequence: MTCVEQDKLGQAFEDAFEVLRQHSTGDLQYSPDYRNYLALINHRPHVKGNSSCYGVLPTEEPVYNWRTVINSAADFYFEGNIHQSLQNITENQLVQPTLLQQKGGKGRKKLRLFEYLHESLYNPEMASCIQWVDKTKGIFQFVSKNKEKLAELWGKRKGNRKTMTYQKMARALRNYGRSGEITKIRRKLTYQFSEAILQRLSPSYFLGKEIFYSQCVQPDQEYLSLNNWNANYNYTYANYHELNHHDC
Procedure, shortened: as §1

ELF4 = ELF4 (Homo sapiens, UniProt Q99607 1-663); details: protein: recombinant; tags: N-terminal GST; dsDNA, one strand shown
Procedure, shortened: as §1

ELK4 = molecular target: T9, ELK4 (Homo sapiens, UniProt P28324-2 1-405); details: protein: recombinant; tags: N-terminal GST; dsDNA, one strand shown
T9 sequence: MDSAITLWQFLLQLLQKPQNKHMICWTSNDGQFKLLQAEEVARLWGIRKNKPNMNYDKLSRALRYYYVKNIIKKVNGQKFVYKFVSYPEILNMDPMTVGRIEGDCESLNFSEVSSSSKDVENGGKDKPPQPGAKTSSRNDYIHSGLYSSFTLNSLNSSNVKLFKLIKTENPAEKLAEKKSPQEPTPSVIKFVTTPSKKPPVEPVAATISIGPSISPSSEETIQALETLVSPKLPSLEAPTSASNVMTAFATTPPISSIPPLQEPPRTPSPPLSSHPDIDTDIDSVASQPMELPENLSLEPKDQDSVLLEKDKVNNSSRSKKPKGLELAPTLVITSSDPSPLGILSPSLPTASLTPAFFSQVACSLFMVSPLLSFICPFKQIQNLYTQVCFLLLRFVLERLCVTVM
Procedure, shortened: as §1

ETV2 = molecular target: T10, ETV2 (Homo sapiens, UniProt O00321 1-342); details: protein: recombinant; tags: N-terminal GST; dsDNA, one strand shown
T10 sequence: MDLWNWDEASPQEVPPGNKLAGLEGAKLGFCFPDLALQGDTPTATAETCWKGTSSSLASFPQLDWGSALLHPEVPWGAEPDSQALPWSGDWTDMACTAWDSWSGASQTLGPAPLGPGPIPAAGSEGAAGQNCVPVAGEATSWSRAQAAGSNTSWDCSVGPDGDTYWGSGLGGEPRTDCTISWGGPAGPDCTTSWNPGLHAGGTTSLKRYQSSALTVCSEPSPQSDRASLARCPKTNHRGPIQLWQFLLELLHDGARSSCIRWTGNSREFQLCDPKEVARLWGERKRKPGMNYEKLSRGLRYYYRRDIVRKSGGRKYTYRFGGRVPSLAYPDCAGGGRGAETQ
Procedure, shortened: as §1

ELF3 = molecular target: T11, ELF3 (Homo sapiens, UniProt P78545 1-371); details: protein: recombinant; tags: N-terminal GST; dsDNA, one strand shown
T11 sequence: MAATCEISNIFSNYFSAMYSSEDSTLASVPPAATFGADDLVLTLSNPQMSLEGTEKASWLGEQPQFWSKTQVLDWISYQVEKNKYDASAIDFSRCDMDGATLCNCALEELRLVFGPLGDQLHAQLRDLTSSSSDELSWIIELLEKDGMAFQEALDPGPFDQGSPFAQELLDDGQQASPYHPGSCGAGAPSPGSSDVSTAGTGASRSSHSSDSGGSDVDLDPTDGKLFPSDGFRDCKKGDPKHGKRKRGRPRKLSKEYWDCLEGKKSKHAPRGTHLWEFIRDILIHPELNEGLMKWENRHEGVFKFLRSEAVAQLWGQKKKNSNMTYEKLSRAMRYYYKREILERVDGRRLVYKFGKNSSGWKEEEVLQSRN
Procedure, shortened: as §1

CRX = CRX (Homo sapiens, UniProt O43186 1-299); details: protein: recombinant; tags: N-terminal GST; dsDNA, one strand shown
Procedure, shortened: as §1

ETV1 = ETV1 (Homo sapiens, UniProt P50549 1-477); details: protein: recombinant; tags: N-terminal GST; dsDNA, one strand shown
Procedure, shortened: as §1

Chain of ELF1 (P32519 whole entry): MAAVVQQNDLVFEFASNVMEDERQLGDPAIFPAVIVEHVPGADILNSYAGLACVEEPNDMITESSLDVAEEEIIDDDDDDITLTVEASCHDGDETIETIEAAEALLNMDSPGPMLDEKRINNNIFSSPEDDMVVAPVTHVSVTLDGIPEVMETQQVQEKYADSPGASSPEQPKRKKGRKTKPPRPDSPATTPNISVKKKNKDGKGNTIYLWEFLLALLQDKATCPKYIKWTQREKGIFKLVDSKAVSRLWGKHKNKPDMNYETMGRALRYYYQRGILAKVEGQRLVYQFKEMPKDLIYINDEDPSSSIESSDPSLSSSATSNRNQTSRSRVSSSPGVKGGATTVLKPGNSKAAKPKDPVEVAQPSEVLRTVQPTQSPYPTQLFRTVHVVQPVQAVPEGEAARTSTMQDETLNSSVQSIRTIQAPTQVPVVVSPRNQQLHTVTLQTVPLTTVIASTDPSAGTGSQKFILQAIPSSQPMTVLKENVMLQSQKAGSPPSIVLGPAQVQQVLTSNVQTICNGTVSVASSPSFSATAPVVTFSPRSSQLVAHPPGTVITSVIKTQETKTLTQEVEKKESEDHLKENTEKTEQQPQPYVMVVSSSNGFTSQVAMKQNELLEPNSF
Chain of HSF1 (Q00613 whole entry): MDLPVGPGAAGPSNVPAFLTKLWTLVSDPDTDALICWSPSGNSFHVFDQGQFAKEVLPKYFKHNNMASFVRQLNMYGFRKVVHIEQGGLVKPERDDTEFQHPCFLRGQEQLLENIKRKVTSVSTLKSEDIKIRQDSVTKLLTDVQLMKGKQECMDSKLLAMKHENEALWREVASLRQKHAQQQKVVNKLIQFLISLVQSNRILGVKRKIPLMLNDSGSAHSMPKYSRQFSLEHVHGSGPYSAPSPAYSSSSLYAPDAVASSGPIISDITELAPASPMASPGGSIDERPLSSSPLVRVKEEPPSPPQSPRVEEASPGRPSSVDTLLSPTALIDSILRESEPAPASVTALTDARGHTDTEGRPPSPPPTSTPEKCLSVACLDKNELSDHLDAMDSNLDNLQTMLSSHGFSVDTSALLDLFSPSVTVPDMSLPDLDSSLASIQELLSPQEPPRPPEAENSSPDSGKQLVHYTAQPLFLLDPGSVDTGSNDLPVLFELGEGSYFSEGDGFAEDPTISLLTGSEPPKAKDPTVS
Chain of ETV1 (P50549 whole entry): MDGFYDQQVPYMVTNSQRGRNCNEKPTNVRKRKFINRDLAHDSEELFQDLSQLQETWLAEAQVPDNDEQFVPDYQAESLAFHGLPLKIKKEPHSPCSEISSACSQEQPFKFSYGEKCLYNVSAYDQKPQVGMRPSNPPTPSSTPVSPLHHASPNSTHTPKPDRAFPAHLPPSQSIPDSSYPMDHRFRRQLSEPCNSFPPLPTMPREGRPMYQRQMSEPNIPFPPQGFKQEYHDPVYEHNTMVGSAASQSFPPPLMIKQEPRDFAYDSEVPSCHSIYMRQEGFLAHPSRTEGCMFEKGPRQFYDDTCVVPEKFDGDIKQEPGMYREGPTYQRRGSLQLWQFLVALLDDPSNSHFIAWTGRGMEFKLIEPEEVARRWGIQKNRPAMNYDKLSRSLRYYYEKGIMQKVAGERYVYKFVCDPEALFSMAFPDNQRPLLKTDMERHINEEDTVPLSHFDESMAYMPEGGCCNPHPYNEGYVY
Chain of ETV5 (P41161 whole entry): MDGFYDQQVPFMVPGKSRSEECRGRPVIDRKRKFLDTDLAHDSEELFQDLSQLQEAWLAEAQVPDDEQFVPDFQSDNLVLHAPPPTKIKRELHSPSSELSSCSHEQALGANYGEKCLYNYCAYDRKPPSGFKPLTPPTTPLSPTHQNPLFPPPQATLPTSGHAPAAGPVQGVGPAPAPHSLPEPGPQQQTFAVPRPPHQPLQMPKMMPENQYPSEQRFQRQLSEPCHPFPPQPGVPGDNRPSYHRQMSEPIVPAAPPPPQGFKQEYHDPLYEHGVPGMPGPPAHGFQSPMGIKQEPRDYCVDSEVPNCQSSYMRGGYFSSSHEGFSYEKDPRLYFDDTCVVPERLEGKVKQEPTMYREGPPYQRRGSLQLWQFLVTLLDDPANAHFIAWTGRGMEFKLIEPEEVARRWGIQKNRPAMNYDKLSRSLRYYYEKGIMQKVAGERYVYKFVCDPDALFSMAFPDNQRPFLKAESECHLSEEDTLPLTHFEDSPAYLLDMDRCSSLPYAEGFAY
Chain of SPIB (Q01892 whole entry): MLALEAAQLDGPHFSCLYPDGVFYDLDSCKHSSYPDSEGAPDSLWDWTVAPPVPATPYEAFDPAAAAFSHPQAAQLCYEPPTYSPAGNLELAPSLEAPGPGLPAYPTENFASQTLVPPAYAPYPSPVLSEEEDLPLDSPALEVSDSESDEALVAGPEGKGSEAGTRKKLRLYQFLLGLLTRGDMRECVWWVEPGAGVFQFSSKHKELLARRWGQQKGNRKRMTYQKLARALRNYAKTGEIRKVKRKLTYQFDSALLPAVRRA
Chain of ELF4 (Q99607 whole entry): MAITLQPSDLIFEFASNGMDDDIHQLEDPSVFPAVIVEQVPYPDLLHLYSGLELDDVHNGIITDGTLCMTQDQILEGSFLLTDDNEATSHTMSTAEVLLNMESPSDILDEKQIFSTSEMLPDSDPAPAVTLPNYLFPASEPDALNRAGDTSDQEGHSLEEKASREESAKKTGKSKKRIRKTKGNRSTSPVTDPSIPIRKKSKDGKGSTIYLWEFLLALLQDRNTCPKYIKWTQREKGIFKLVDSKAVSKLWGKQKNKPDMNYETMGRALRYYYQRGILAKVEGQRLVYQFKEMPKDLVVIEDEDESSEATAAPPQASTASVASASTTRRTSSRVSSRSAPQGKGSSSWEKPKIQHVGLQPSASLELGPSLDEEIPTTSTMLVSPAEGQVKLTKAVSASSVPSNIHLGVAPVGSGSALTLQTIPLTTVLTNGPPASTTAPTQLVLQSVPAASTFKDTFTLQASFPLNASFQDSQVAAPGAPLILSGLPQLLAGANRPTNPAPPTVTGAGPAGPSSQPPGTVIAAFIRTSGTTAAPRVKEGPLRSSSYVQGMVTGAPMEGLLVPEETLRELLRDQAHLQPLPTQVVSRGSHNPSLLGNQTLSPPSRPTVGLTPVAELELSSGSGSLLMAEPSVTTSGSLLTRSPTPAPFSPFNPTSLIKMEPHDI
Chain of CRX (O43186 whole entry): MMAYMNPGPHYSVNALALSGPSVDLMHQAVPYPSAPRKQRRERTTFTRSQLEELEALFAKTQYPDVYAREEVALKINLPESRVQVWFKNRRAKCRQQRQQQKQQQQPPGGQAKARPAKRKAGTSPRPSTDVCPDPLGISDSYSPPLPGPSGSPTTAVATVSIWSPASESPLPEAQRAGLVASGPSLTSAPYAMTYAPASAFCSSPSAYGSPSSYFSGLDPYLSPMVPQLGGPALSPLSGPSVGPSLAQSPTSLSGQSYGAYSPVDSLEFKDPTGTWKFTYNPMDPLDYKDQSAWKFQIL

## AGCCCT
FLI1
  binding signal: 1.03 fold enrichment (6-mer frequency, TF over GST control)
ELK1
  binding signal: 1.14 fold enrichment (6-mer frequency, TF over GST control)
GABPA
  binding signal: 1.11 fold enrichment (6-mer frequency, TF over GST control)
ERG
  binding signal: 1.09 fold enrichment (6-mer frequency, TF over GST control)
ELF1
  binding signal: 1.07 fold enrichment (6-mer frequency, TF over GST control)
EHF
  binding signal: 1.18 fold enrichment (6-mer frequency, TF over GST control)
SPI1
  binding signal: 1.09 fold enrichment (6-mer frequency, TF over GST control)
SPIB
  binding signal: 1.14 fold enrichment (6-mer frequency, TF over GST control)
ELK3
  binding signal: 1.07 fold enrichment (6-mer frequency, TF over GST control)
FEV
  binding signal: 1.14 fold enrichment (6-mer frequency, TF over GST control)
ETV5
  binding signal: 1.08 fold enrichment (6-mer frequency, TF over GST control)
HSF1
  binding signal: 1.09 fold enrichment (6-mer frequency, TF over GST control)
SPIC
  binding signal: 1.25 fold enrichment (6-mer frequency, TF over GST control)
ELF4
  binding signal: 1.06 fold enrichment (6-mer frequency, TF over GST control)
ELK4
  binding signal: 1.14 fold enrichment (6-mer frequency, TF over GST control)
ETV2
  binding signal: 1.18 fold enrichment (6-mer frequency, TF over GST control)
ELF3
  binding signal: 1.1 fold enrichment (6-mer frequency, TF over GST control)
CRX
  binding signal: 1.25 fold enrichment (6-mer frequency, TF over GST control)
ETV1
  binding signal: 1.05 fold enrichment (6-mer frequency, TF over GST control)

— PMC7862700, “An all-to-all approach to the identification of sequence-specific readers for epigenetic DNA modifications on cytosine”
